Laboratory results published in the supplement of paper PMC10849652.
Targets with a hit are over-represented here; the source holds about 8,800 in all. About 0.5% of all pairs of compound and target were hits.

Experiments:
Assay in all cases: log2 fold change, soluble protein after heating vs DMSO (PISA); higher = thermal stabilisation; K562 lysate, 10 uM; active = over 0.2 and 3.5 SD of the protein, either way, in both replicates (recomputed)
[1] = compound: C1=CC=C(C=C1)[C@H](COC2=CC3=C(C=C2)NC(=O)N3)NC(=O)C4=CC=CN(C4=O)CC5=CC(=C(C=C5)F)F
Method in brief: (§1)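 Thermal stability, expressed as log-two fold change relative to solvent controls, is given from duplicates. Crude K562 extract in PBS pH 7.4 with 1 mM MgCl2, at 1 mg/mL protein, was treated with 10 μM compound for 30 min and heated in aliquots for 3 min across 48°C-58°C. After pooling, adjustment to 0.5% NP-40 at 4°C and centrifugation at 21,000xg for 90 min, supernatant protein was measured by TMTpro 16plex LC-MS/MS with channel sums equalised.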

[2] = compound: CC1=C(SC2=C1C(=N[C@H](C3=NN=C(N32)C)CC(=O)N)C4=CC=C(C=C4)Cl)C
Method in brief: as §1

[3] = compound: CC1=C2C(=CC=C1)N=C(N(C2=O)C3=CC=CC=C3C)CN4C=NC5=C(N=CN=C54)N
Method in brief: as §1

[4] = compound: Cc1sc2c(c1C)C(c1ccc(Cl)cc1)=N[C@@H](CC(=O)OC(C)(C)C)c1nnc(C)n1-2
Method in brief: as §1

[5] = compound: c1ccc([C@@H]2C[C@H]2NC2CCNCC2)cc1
Method in brief: as §1

Measured: log2 fold change

ZNF609 (UniProt O15014)
Sequence of UniProt O15014 (O15014 whole entry, looked up): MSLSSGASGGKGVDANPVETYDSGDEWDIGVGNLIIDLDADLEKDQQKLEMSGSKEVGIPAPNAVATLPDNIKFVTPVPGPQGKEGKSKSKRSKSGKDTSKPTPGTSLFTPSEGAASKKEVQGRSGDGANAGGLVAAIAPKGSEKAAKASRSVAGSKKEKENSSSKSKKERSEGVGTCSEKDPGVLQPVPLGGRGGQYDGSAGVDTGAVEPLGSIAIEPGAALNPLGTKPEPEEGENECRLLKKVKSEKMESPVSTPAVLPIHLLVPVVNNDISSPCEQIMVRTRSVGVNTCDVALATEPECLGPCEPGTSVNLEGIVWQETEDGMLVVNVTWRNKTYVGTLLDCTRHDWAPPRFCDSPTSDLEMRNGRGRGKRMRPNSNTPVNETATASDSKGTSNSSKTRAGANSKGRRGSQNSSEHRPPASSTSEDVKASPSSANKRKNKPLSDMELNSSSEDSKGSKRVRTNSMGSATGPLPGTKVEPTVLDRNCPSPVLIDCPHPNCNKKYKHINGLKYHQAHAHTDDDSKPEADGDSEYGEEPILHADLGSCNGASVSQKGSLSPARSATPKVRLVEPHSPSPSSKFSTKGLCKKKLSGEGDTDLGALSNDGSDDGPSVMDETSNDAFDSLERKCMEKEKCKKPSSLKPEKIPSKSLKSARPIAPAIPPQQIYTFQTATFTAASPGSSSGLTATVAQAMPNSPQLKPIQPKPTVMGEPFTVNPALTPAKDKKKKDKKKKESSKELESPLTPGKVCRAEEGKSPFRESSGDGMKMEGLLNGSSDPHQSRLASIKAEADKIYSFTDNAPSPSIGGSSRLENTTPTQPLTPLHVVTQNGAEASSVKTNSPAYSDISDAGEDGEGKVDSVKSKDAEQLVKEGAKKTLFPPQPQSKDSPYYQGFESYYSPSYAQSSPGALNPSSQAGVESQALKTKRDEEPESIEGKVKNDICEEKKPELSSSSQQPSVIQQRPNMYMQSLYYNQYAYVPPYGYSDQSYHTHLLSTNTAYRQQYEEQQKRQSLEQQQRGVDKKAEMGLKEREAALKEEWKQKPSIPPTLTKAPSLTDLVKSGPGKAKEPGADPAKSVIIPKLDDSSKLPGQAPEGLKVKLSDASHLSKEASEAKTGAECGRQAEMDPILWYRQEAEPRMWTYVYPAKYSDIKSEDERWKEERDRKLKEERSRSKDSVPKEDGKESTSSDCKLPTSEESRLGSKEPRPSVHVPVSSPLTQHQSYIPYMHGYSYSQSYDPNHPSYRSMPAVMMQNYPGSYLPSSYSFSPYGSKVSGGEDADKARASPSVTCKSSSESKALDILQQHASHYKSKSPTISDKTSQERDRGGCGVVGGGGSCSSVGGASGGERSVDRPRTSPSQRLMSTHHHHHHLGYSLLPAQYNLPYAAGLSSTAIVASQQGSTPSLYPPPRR
inactive: [1] 0.009 | [2] 0.008 | [3] 0.078 | [4] -0.047 | [5] -0.082

UNC13D (UniProt Q70J99)
Sequence of UniProt Q70J99 (Q70J99 whole entry, looked up): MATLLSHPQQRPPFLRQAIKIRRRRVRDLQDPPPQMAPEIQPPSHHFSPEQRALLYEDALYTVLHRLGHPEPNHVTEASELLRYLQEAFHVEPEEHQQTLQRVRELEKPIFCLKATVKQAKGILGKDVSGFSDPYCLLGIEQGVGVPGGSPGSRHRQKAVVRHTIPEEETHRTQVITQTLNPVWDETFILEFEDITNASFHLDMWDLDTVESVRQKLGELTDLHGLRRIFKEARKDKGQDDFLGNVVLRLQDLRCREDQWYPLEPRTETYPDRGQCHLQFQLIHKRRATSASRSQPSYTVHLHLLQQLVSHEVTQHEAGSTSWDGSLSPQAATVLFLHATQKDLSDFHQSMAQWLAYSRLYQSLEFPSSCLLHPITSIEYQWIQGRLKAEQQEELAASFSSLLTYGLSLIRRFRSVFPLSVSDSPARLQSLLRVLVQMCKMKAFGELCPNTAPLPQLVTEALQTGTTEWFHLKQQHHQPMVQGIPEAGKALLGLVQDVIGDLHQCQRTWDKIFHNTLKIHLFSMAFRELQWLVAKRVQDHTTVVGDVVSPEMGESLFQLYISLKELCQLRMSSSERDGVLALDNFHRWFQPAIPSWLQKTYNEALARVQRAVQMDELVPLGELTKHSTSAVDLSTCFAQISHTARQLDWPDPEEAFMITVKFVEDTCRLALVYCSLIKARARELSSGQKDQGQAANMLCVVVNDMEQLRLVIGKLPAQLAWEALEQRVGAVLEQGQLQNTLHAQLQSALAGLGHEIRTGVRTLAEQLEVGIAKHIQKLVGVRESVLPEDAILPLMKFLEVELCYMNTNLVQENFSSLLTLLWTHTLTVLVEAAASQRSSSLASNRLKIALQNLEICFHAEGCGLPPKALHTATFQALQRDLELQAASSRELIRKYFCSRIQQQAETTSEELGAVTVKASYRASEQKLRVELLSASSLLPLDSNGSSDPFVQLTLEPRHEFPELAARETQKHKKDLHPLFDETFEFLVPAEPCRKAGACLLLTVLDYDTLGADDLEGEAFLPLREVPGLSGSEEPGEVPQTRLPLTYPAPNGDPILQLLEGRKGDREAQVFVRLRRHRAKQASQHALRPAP
inactive: [1] -0.032 | [2] 0.067 | [3] 0.044 | [4] 0.025 | [5] 0.024

USP8 (UniProt P40818)
Sequence of UniProt P40818 (P40818 whole entry, looked up): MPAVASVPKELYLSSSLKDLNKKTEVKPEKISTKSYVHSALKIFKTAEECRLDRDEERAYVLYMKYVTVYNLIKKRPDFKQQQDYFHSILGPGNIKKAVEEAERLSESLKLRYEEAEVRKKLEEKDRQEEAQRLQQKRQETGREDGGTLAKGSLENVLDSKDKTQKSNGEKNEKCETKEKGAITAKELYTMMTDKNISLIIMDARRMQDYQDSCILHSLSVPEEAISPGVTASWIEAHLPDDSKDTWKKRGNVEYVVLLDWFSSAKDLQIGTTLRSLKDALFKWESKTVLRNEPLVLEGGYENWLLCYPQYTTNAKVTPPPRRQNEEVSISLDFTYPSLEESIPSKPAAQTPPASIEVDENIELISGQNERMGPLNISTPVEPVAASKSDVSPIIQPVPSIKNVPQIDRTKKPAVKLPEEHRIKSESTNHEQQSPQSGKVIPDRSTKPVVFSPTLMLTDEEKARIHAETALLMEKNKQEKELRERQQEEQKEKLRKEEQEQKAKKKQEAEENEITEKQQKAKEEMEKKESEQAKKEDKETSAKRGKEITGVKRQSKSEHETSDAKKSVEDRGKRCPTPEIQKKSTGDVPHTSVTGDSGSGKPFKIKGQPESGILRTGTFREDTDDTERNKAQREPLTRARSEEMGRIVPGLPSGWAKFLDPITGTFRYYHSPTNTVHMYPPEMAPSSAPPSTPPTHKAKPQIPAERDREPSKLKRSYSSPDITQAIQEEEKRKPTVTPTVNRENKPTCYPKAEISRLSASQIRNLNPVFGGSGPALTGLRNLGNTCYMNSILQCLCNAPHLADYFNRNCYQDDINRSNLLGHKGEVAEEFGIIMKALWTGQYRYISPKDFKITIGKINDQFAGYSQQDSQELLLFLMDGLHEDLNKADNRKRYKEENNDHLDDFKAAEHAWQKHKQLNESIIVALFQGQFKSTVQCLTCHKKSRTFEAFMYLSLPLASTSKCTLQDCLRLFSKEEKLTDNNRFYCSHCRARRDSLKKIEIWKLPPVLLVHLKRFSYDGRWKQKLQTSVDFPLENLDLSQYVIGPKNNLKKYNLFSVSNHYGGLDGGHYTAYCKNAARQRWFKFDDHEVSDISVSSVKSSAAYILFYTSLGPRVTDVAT
inactive: [1] -0.018 | [2] 0.016 | [3] 0.01 | [4] 0.009 | [5] 0.036

VAC14 (UniProt Q08AM6)
Sequence of UniProt Q08AM6 (Q08AM6 whole entry, looked up): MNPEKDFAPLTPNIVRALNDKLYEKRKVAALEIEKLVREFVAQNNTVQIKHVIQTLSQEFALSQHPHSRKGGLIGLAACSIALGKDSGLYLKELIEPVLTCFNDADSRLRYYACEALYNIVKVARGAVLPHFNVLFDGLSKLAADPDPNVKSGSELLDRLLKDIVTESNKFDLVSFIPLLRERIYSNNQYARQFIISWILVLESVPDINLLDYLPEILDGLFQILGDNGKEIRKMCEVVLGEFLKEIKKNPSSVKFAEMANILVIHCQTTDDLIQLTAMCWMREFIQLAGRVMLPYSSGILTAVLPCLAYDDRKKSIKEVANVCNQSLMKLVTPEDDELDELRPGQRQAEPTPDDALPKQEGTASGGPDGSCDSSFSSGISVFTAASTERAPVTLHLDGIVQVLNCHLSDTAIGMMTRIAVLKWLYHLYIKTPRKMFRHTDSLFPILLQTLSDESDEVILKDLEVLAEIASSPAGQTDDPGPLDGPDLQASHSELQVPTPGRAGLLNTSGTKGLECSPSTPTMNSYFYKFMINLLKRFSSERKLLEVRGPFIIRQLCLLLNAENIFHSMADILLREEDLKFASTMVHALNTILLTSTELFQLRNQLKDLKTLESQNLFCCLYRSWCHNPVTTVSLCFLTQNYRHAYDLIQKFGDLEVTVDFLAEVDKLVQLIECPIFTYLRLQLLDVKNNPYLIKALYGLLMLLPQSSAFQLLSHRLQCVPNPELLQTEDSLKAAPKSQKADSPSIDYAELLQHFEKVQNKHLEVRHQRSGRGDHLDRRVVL
inactive: [1] -0.008 | [2] -0.008 | [3] 0.042 | [4] -0.012 | [5] 0.001

URGCP (UniProt Q8TCY9)
inactive: [1] 0.003 | [2] 0.036 | [3] 0.044 | [4] 0.047

WRB (UniProt O00258)
Sequence of UniProt O00258 (O00258 whole entry, looked up): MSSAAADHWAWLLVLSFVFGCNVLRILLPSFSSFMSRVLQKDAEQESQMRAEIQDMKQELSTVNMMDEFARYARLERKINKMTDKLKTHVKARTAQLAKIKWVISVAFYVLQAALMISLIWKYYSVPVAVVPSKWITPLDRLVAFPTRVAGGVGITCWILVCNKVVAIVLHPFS
inactive: [1] 0.018 | [2] -0.021 | [3] -0.029 | [4] 0 | [5] -0.191

WRNIP1 (UniProt Q96S55)
inactive: [1] -0.051 | [2] -0.033 | [3] 0.024 | [4] 0.016 | [5] 0.06

YWHAQ (UniProt P27348)
Sequence of UniProt P27348 (P27348 whole entry, looked up): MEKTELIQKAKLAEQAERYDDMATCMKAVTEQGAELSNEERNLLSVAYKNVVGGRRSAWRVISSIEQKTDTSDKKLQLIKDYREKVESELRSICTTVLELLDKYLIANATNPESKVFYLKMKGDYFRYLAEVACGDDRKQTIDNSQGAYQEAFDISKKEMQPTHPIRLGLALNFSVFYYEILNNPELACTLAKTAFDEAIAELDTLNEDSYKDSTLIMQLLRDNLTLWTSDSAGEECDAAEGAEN
inactive: [1] 0.002 | [2] 0.021 | [3] -0.001 | [4] 0.076 | [5] 0.181

VPS39 (UniProt Q96JC1)
inactive: [1] -0.008 | [2] -0.002 | [3] -0.006 | [4] -0.009 | [5] 0.3
